The list is not random: actives were taken first. Their share in the collection is about 21%.
Pf growth 96h: Primary qHTS for delayed death inhibitors of the malarial parasite plastid, 96 hour incubation | P. falciparum luciferase reporter growth, 96 h | Potency, µM (doses to about 28.7 µM), hits mostly inhibitors | 320,000 compounds, 6.9% hits | AID 504834, 2011
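Two-generation exposure (96 h) targets delayed-death phenotype. Reporter parasites carrying integrated firefly luciferase, in red cells at 2% hematocrit and 0.05% parasitemia final, kept at 37 C, 5% CO2; luminescence loss indicates inhibition.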
Sm TGR inh: qHTS Assay for the Inhibitors of Schistosoma Mansoni Peroxiredoxins | AID 485364, 2010 | Potency, µM (doses to about 114 µM), most hits filed as inhibitors | 360,000 compounds, 3% hits | purified TGR, DTNB reduction, TNB absorbance 405 nm | Schistosoma mansoni thioredoxin glutathione reductase (TGR), Q962Y6; also: nearly all actives have a fitted effect of over 60% in size
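Kinetic colorimetric format: TGR-catalysed, NADPH-driven DTNB reduction monitored via TNB absorbance. Enzyme dispensed at 20 nM; compound exposure 15 min at room temperature before reaction start.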
Cycloheximide cs: Cycloheximide Counterscreen for Small Molecule Inhibitors of Shiga Toxin; cell reporter, cycloheximide protein synthesis inhibition counterscreen; max response, %; 300,000 compounds, 12% hits; in the data active = max response mostly above about 13%, no sharp cut-off; inactive = mostly below about 14%; also: read at 38.3 µM for the half of the compounds with a filed dose
Pf growth 48h: Primary qHTS for delayed death inhibitors of the malarial parasite plastid, 48 hour incubation. P. falciparum luciferase growth in erythrocytes, 48 h. Potency, µM (series often up to 28.7 µM), most hits filed as inhibitors. 310,000 compounds, 5.9% hits. AID 504832, 2011
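Luminescence readout; reporter = integrated firefly luciferase in P. falciparum. RBC culture at 2% hematocrit, 0.1% parasitemia final, 37 C/5% CO2; decreased signal taken as growth inhibition.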
NS1 inh: qHTS Assay for Inhibitors of Influenza NS1 Protein Function; Potency, µM (top dose mostly 46.1 µM); 270,000 compounds, 0.4% hits; calls by dose curve; also: actives are rising curves; nearly all actives have a fitted effect of over 50% in size
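Read-out: OD600 growth recovery of NS1-expressing budding yeast. Cells grown overnight at 30C in -URA glucose medium, washed, resuspended and diluted 1:100 in 2% galactose assay medium, pH 6.0. Same strain lacking NS1 served as positive control.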
Shiga toxin inh: A qHTS for Small Molecule Inhibitors of Shiga Toxin; 290,000 compounds, 9.2% hits; inhibition, % at 38.7 µM; Vero cells, Shiga toxin protein synthesis inhibition reporter; in the data active = inhibition mostly above about 28%, no sharp cut-off; inactive = mostly below about 43%
A number is an active result; 0 = inactive; ? = inconclusive; - = no result shown. Unless noted, calls follow the shape of the dose curve; as a rule, active = well fitted curve in the direction sought with a large enough effect; inconclusive = small, poorly fitted or top-dose-only effect, or another doubt; inactive = no such curve, though single readings can be large; an effect the other way counts as inactive or inconclusive.

SMILES	Pf growth 96h	Sm TGR inh	Cycloheximide cs	Pf growth 48h	NS1 inh	Shiga toxin inh
CC(=O)c1cccc(N2Cc3ccccc3C2=NC(=O)CCl)c1	13µM	18µM	25	0	0	0
Cc1ccc(NC(=O)Cn2c(=O)ccc3cc(S(=O)(=O)N4CCC(C)CC4)ccc32)c(C)c1	-	0	-	-	-	-
Cc1cc(C)cc(NC(=O)c2cc(S(=O)(=O)N3CCOCC3)cn2C)c1	-	0	-	-	-	-
Cc1c(Nc2c3ccccc3nc3ccccc23)c(=O)n(-c2ccccc2)n1C	?	0	0	?	0	0
CCOC(=O)Cn1c(=O)oc2cc(S(=O)(=O)N3CCN(c4ccccc4F)CC3)ccc21	-	0	-	-	-	-
Cc1nn(Cc2ccccc2Cl)c(C)c1NC(=O)CSc1n[nH]c(C)c1[N+](=O)[O-]	0	0	0	0	0	0
CC(NC(=O)c1cccc(OC2CCN(C(=O)C3CC3)CC2)c1)c1ccc(F)cc1 (centres undefined)	?	0	0	0	0	0
Cn1c(=O)c2c(SCC(=O)NCc3ccc(F)cc3)nc(-c3ccccc3Cl)nc2n(C)c1=O	-	0	-	-	-	-
Cc1ccc(NC(=O)Nc2cccs2)cc1	7.4µM	0	28	0	0	64
CC(C)(C)c1cc(C(=O)N2CCc3ccccc3C2)ccn1	0	0	0	0	0	0
COCC(C)N1CCC(Oc2cccc(C(=O)NCCc3ccccc3)c2)CC1 (centres undefined)	0	0	59	0	0	107
Cc1nn(-c2ccccc2)c(N)c1C1(O)C(=O)N(C(C)C)c2ccccc21 (centres undefined)	0	0	0	0	0	0
CS(=O)(=O)N1CCN(c2nc3ccc(Cl)cc3s2)CC1	0	0	0	0	0	0
O=C(c1ccc(F)c(F)c1)N1CCCc2ccccc21	0	0	0	0	0	0
O=C(C1CCCN(S(=O)(=O)c2cccc3nonc23)C1)N1CCN(c2cccc(C(F)(F)F)c2)CC1 (centres undefined)	-	0	-	-	-	-
O=c1c2ccccc2nc2c3ccccc3cnn12	0	0	40	0	-	78
O=C(Nc1cccc(C(=O)O)c1)/C(=C\c1ccccc1Cl)NC(=O)c1ccco1	0	0	0	0	0	0
NC[C@H]1O[C@@H](n2cnc3c(=O)[nH]c(N)nc32)[C@@H](O)[C@@H]1O	-	-	-	-	0	-
CCOc1ccc(NC(=S)Nc2cccc3cnccc23)cc1	0	0	13.7	0	0	0
CC(C)c1ccc(N2C(=O)CC(Sc3nc4ccccc4o3)C2=O)cc1 (centres undefined)	?	?	15	0	0	0
O=C(COC(=O)c1ccc(Br)o1)c1ccc(S(=O)(=O)N2CCCCC2)cc1	?	0	-	0	-	-
CCN(CC)C(=O)Oc1ccc2c(c1)O/C(=C\c1ccco1)C2=O	0	0	27	0	0	49
N#Cc1ccc(CSc2ncnc3c2cnn3Cc2ccccc2)cc1	7.4µM	0	0	?	0	0
COc1ccc2nc(-c3ccc(N)cc3)[nH]c2c1	?	0	0	0	0	0
Cc1cccc([C@H](NC(=O)OC(C)(C)C)C(=O)OC(C)(C)C)c1	?	0	-	0	-	-
SMILES	Pf growth 96h	Sm TGR inh	Cycloheximide cs	Pf growth 48h	NS1 inh	Shiga toxin inh
CCOC(=O)C1C(=O)C=C(/C=C/c2ccc(N(C)C)cc2)CC1c1ccccc1 (centres undefined)	?	0	0	?	0	0
O=C(c1n[nH]c(=O)c2ccccc12)N1CCN(c2ccccc2Cl)CC1	?	0	0	0	0	0
CCCC(O)(CCN(C)C)c1ccc(OC)cc1 (centres undefined)	0	11µM	0	-	0	0
COc1cc(S(=O)(=O)Nc2cccc3cn[nH]c23)c(OC)cc1C	2.94µM	0	0	10.4µM	0	0
COc1cccc2c1N(C)C(=O)CC21C=CC(=O)C=C1	-	-	0	-	-	0
CC(=O)OCC(=O)Nc1ccccc1C	0	0	0	0	-	0
O=C(/C=C/c1cccs1)Nc1cccnc1	4.65µM	0	75.3	0	0	124.0
CCCC(=O)NC(=S)Nc1ccccc1N1CCOCC1	10µM	0	0	0	0	0
O=C(NCCCN1CCOCC1)c1ccc2c(=O)n(Cc3ccc(Cl)cc3)c(=S)[nH]c2c1	?	0	0	?	0	0
O=C(Nc1ccccn1)c1ccc2c(c1)OCO2	0	0	36	0	-	44
CCCCCCC1CCC(C(=O)NC(C(=O)O)C(C)C)CC1 (centres undefined)	-	0	-	-	-	-
CCCCN(C)CCNC(=O)c1ccc(Cn2c(=S)[nH]c3ccc(Br)cc3c2=O)cc1	10.4µM	?	0	?	-	0
CC(=O)Nc1ccc(OS(=O)(=O)c2ccc(C(C)(C)C)cc2)cc1	0	0	12	0	0	0
Cc1cccc(OCCn2c(=O)oc3ccc(C)cc32)c1	0	0	42	?	0	79
Cc1cc2oc(C(=O)Nc3nonc3C)c(C)c2cc1C	?	0	57	0	0	165
Cc1cc(C)c2c(N)c(C(=O)Nc3nccs3)sc2n1	0	0	0	0	0	0
CC(C)(C)N(Cc1ccccc1)C(=O)CN1C(=O)c2ccccc2C1=O	0	0	38.3	0	0	54.7
CCOC(=O)C1(CCCc2ccccc2)CCN(C(=O)CN2CCOC2=O)CC1	14.7µM	0	0	0	0	0
COc1ccc(CCN)cc1O	-	-	-	-	0	-
CN(C)c1ccc(/C=N/n2ncc3ccccc32)cc1	?	0	39	0	0	98
COc1ccccc1CN(C(=O)CNC(=O)c1ccco1)C(C(=O)NCC1CCCO1)c1ccccc1 (centres undefined)	0	0	0	0	0	0
O=C(c1ccccc1Sc1ccccc1[N+](=O)[O-])N1CCCCC1	?	0	0	?	0	0
CCOc1ccc(-c2nc(-c3ccccc3)no2)cc1OCC	?	0	29	-	0	70
CC(=O)Nc1ccc(S(=O)(=O)Oc2cccc(N3C(=O)C4CCCCC4C3=O)c2)cc1 (centres undefined)	0	0	0	13µM	0	0
CC(=O)c1ccc(N2Cc3ccccc3C2=NC(=O)c2cccs2)cc1	0	0	26	0	0	60
N#CC1=C2SCCN2C(=O)C(C#N)C12CCCCC2 (centres undefined)	2.1µM	0	0	0	0	0
Cc1cc(/C=C2\NC(=S)NC2=O)c(C)n1-c1cccnc1	0	0	0	0	0	0

Compound activity deposited in PubChem by National Center for Advancing Translational Sciences (NCATS).
